Only some compounds are listed: those with a hit (about 2.7% of all), similar ones and a draw of the others.
TCR CD3 inh: inhibitors of human TCR-CD3 interaction, primary screen, biochemical, fluorescence, TAMRA-labeled TCR probe; T-cell receptor (TCR); 0.37% of 360,000 active; inhibition, % at 9.4 µM;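 note: recombinant mutant TCR 2C K166C tagged with TAMRA read by polarization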
PAFAH1B3 inh: PAFAH1B3 enzyme inhibitors, primary screen, biochemical, fluorescence polarization, human. AID 492972, 2010. recombinant PAFAH1B3, FP-rhodamine probe. Platelet-activating factor acetylhydrolase IB subunit alpha1 (Homo sapiens), Q15102. 0.28% of 340,000 active. inhibition, % at 3.39 µM;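 active = inhibition above the screen-wide average of all tested compounds plus 3 SD, cut at about 25% in these data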
Target sequence (Q15102 whole entry, looked up): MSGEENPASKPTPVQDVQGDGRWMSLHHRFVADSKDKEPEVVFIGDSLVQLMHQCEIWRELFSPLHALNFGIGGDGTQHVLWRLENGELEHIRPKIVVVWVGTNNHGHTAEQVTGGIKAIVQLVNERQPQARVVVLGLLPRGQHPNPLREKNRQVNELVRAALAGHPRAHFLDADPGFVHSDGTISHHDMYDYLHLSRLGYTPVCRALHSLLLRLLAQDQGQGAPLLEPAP
PAFAH2 inh: PAFAH2 enzyme inhibitors, primary screen, biochemical, fluorescence polarization, human | Platelet-activating factor acetylhydrolase 2, cytoplasmic (Homo sapiens), Q99487 | AID 492956, 2010 | recombinant PAFAH2, FP-rhodamine activity probe | inhibition, % at 3.39 µM | 0.99% of 340,000 active;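 active = inhibition above the mean over all tested compounds plus 3 SD, cut at about 30% in these data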;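 note: inhibitors block probe labeling of enzyme so polarization drops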
PAFAH1B2 FP inh: PAFAH1B2 enzyme inhibitors, primary screen, biochemical, fluorescence polarization, human; recombinant PAFAH1B2, FP-rhodamine activity probe; inhibition, % at 3.39 µM; 1.2% of 340,000 active; AID 492953, 2010;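 active = inhibition above the mean of all tested compounds plus 3 SD, cut at about 24% in these data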
Target sequence (P68402 whole entry, looked up): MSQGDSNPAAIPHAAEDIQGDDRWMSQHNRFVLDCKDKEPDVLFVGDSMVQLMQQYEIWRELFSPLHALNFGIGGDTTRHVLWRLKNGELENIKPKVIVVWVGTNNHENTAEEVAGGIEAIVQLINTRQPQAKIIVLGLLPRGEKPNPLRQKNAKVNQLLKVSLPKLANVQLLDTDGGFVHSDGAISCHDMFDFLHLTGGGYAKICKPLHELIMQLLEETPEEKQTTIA
pPAFAH FP inh: pPAFAH enzyme inhibitors, primary screen, biochemical, fluorescence polarization, human | Platelet-activating factor acetylhydrolase (Homo sapiens), Q13093 | recombinant pPAFAH, FP-rhodamine probe fluorescence polarization | inhibition, % at 3.39 µM | 1.5% of 330,000 active | AID 463082, 2010;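 active = inhibition above the mean inhibition across the screen plus 3 SD, cut at about 25% in these data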;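 note: inhibitors block binding of the rhodamine activity-based probe so polarization drops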
BSA TAMRA ctr: compounds interfering with TAMRA-BSA probe, counter-screen for TCR-CD3 interaction inhibitor project, biochemical, fluorescence, TAMRA-labeled BSA; shares compounds with TCR CD3 inh; TAMRA-labeled BSA probe fluorescence counterscreen; inhibition, % at 9.4 µM; 10% of 1,200 active; AID 652035, 2013; in the data active = inhibition above about 23%
TCR-CD3 conf: TCR-CD3 interaction inhibitors, retest, confirmation, biochemical, fluorescence, TAMRA-labeled TCR probe | 48% of 1,200 active | TAMRA-labeled TCR probe fluorescence binding assay | AID 652036, 2013 | inhibition, % at 9.4 µM | shares compounds with TCR CD3 inh
Numbers stand for hits; n = inactive; x = no result given. Cut-off read from the data, not from the text of the source, unless noted: active = inhibition above about 19%; inactive = the rest.

SMILES	TCR CD3 inh	PAFAH1B3 inh	PAFAH2 inh	PAFAH1B2 FP inh	pPAFAH FP inh	BSA TAMRA ctr	TCR-CD3 conf
Cc1ccc(S(=O)(=O)N2[C@@H](CO)CO[C@H]2CC(=O)c2cccc3ccccc23)cc1	n	x	x	x	x	x	x
C[C@@H]1COc2cccc(NCCO)c2S(=O)(=O)N1	n	x	x	x	x	x	x
Nc1ccc2c3c(cccc13)C(=O)N(c1ccccc1)C2=O	28	n	n	n	x	43	34
Cc1cc(C(=O)N/N=C/c2cc(Cl)cc([N+](=O)[O-])c2O)n[nH]1	28	n	n	n	n	n	34
Cc1nc(S/C(=C/c2ccc(-c3ccc(C(=O)O)cc3)o2)C(=O)O)n[nH]1	68	n	n	n	33	n	51
O=C1OC(c2ccccc2)Cc2cc(C(=O)N3CCN(c4ccc(F)cc4)CC3)ccc21 (stereo unspecified)	n	n	n	n	x	x	x
CCn1c(CSc2nnc(-c3ccncc3)n2CCOC)nc2cc(C(=O)O)ccc21	32	27	47	36	30	160	109
Cc1cc([N+](=O)[O-])cc(/C=N/n2c(C)nc3ccccc3c2=O)c1O	45.3	n	n	n	n	n	45.1
CC1(c2nnc(-c3ccc(F)cc3)o2)CC(c2ccncc2)=NO1 (stereo unspecified)	x	x	x	x	n	x	x
CC(C)c1ccc(N2C(=O)/C(=C/N(C)C)SC2=S)cc1	66.7	n	n	n	29.5	149.6	131.8
CC(=O)c1cccc(NC(=O)C(OC(=O)c2cccc(S(=O)(=O)N(C)c3ccccc3)c2)c2ccccc2)c1 (stereo unspecified)	31	n	n	n	n	n	32
COc1ccc2c3c(cccc13)C(=O)CC2	57	110	126	100	x	n	n
COc1ccc(NC(=O)NNC(=O)c2ccc3ccccc3c2O)cc1OC	51	n	n	n	n	n	46
COC(=O)C1=CN(c2ccc(C(C)(C)C)cc2)C(N)=C(C#N)C1c1cccc([N+](=O)[O-])c1 (stereo unspecified)	n	x	x	x	x	x	x
CC1(C)CC2CC(C)(CN2S(=O)(=O)c2ccc(C(=O)Nc3cccc(S(=O)(=O)N4CCOCC4)c3)cc2)C1 (stereo unspecified)	35.0	n	n	n	n	n	28.5
CCOC(=O)c1ccc(NC(=O)CCCN2C(=O)NC3(CCCC3)C2=O)cc1	n	n	n	n	n	x	x
CCc1ccccc1OCC(=O)Nc1cccc(S(=O)(=O)NC2=NCCC2)c1	n	n	n	n	n	x	x
COc1ccc(-c2c(C)c3ccc(O)cc3oc2=O)cc1OC	n	n	n	n	n	x	x
Oc1ccc(C=NNC(=S)Nc2ccc(F)cc2)c(O)c1	20	n	n	n	x	n	n
COc1cc2c(cc1OC)[N+]([O-])=C(c1ccccc1)C2=O	n	x	x	x	x	x	x
O=c1nc2c(O)cccn2c2c1c(=O)[nH]c1ccccc12	53.9	n	n	n	x	n	n
COCc1[nH]nc2c1C(c1cccc(C(F)(F)F)c1)N(c1ccccc1)C2=O (stereo unspecified)	n	x	x	x	x	x	x
O=C(OCC(=O)N1N=C(c2ccc(Cl)cc2)CC1c1ccco1)c1cncc(Br)c1 (stereo unspecified)	n	n	n	n	n	x	x
CCn1c(NCc2cc(Cl)ccc2O)nc2ccccc21	n	n	n	n	n	x	x
CC1OC23CCCCC2C(C#N)(C(=N)O3)C1(C#N)C#N (stereo unspecified)	n	n	n	n	n	x	x
SMILES	TCR CD3 inh	PAFAH1B3 inh	PAFAH2 inh	PAFAH1B2 FP inh	pPAFAH FP inh	BSA TAMRA ctr	TCR-CD3 conf
COCCCn1c(=N)c(C(N)=S)cc2c(=O)n3cccc(C)c3nc21	28	n	n	n	n	n	n
COc1ccc(C(=O)NNC(=O)c2cc3ccccc3cc2O)cc1	32	n	n	n	n	n	24
C[C@@H]1CN([C@H](C)CO)C(=O)c2cc(NC(=O)Nc3ccc(C(F)(F)F)cc3)ccc2O[C@H]1CN(C)S(=O)(=O)c1ccccc1	30	n	n	n	n	n	n
O=S(=O)(O)c1cc(O)c(N=Nc2ccc(O)cc2O)c2ccccc12	150.3	89.8	90.4	87.2	x	171.4	129.6
Oc1ccc(-c2csc(Nc3ncccn3)n2)cc1O	32.4	n	n	n	x	n	n
CCN(CC)c1ccc(/C=N/N(c2ccccc2)c2ccccc2)c(O)c1	n	n	n	n	n	x	x
O=c1c(CO)cc(CO)cc(CO)c1O	31	n	n	n	n	n	22
Oc1ccccc1-c1nc(N2CCCC2)c2ccccc2n1	n	n	n	n	n	x	x
C[C@@H]1ON(C)[C@H]2C[C@H]3c4[nH]c5c(-c6ccc(Cl)cc6)cccc5c4CCN3C(=O)[C@@H]12	n	x	x	x	x	x	x
CCCc1nnc(NC(=O)CS(=O)(=O)c2ccccc2)s1	30	n	n	n	n	n	n
COc1ccc(C(=O)NOCc2ccccc2)cc1	n	n	n	n	n	x	x
O=C(Nc1cc(C(F)(F)F)ccc1N1CCOCC1)c1ccccc1	n	n	n	n	n	x	x
Fc1ccccc1-c1nc(N2CCCCC2)c2ccccc2n1	27.9	n	n	n	n	n	n
COC(=O)C[C@@H]1C[C@@H]2c3cc(NS(=O)(=O)c4ccc(F)cc4)ccc3O[C@@H]2[C@@H](CO)O1	n	x	x	x	x	x	x
CC1(OC(=O)c2ccco2)C(=O)C=C2C=C(C3CC3)OC=C2C1=O (stereo unspecified)	57	n	n	n	28	56	37
Cc1ccccc1NC(=O)NNC(=O)c1ccc2ccccc2c1O	43	n	n	n	n	n	33
Cc1cc2[nH]c(=O)c(=O)[nH]c2cc1S(=O)(=O)N1CCN(c2ccccc2)CC1	n	n	n	n	n	x	x
COc1ccc(C(=O)NCCCOC(C)C)cc1OC1CCN(C(C)=O)CC1	n	n	n	n	n	x	x
CC(=O)Nc1ccc(C(=O)OCC(=O)Nc2ccccc2Sc2ccccc2)cc1	n	n	n	n	n	x	x
O=C(Nc1cccc(NC(=O)c2ccc(-c3ccc(Br)cc3)o2)c1)c1ccco1	56	n	n	n	n	24	44
O=C(/C=C/c1ccccc1)Nc1cccc(C(=O)NCCCCc2ccccc2)c1	44.5	n	n	n	x	n	n
COC(=O)C1=C(C)N(Cc2ccccc2C(F)(F)F)C(=NCc2cc(OC)c(OC)c(OC)c2)NC1c1cccc(F)c1 (stereo unspecified)	n	x	x	x	x	x	x
COc1ccc(/C=N\NC(=O)c2cc(O)c(O)c(O)c2)cc1CN1CCN(c2ccc(F)cc2)CC1	23.4	n	n	n	30.5	n	22.9
CC(NC(=O)COC(=O)c1cc(Cl)nc(Cl)c1)c1ccccc1 (stereo unspecified)	n	n	n	n	n	x	x
O=C(CSc1nccc(-c2cccs2)n1)Nc1ccc(Cl)cc1	n	n	n	n	n	x	x
CCNC(=O)O[C@@H]1C=C[C@@H](C#Cc2ccc(C(C)(C)C)cc2)O[C@@H]1COC(C)=O	n	x	x	x	x	x	x

Bioassay records deposited in PubChem BioAssay by The Scripps Research Institute Molecular Screening Center.
